Compound activity: PubChem BioAssay, National Center for Advancing Translational Sciences (NCATS)
Tau fluor counter: counter-screen for tau fibril formation inhibitors; tau K18 P301L Alexa594 fluorescence, heparin fibrillization; Potency, µM (highest dose often 57.7 µM), inactives show top-dose activity change, negative = decrease; hit rate 0.93% among 280,000; also: nearly all actives have a fitted effect of over 55% in size
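Human K18 P301L tau (15 uM unlabeled plus 0.24 uM Alexa 594-labeled, final) in 100 mM sodium acetate pH 7 was mixed with compound and 20 uM heparin and incubated 6 hr at 37 C.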
Tau fibril ThT: tau fibrillization inhibition (ThT binding); P10636; recombinant tau K18 P301L, heparin-induced fibrillization, ThT fluorescence; AID 1460; Potency, µM (highest dose often 57.4 µM), for the others: at the top dose activity, negative = inhibition, hits mostly inhibitors; hit rate 2.1% among 270,000; also: nearly all actives have a fitted effect of over 55% in size
Target sequence (P10636 561-689 P618L limits assumed): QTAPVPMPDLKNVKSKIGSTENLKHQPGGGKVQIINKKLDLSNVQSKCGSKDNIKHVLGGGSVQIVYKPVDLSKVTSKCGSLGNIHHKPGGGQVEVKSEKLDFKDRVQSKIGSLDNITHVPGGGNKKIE
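ThT emission at 510 nm, taken 1 hr after adding 30 uM dye, quantifies aggregates formed when 20 uM heparin acts on human tau K18 P301L for 6 hr at 37 C.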
ALDH1A1 block: blocks purified human ALDH1A1 activity. Purified ALDH1A1, NADH fluorescence, propionaldehyde substrate. hit rate 7.3% among 220,000. Potency, µM (top dose mostly 75.3 µM), inactives show at the highest dose activity, negative = inhibition, hits mostly inhibitors; active = well fitted inhibition curve with a large enough effect, not every such curve was filed as active; inconclusive = small, poorly fitted or top-dose-only effect, or another doubt; inactive = no such curve, though single readings can be large or run the other way;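 also: plate controls were no enzyme wells and a reference inhibitor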
Tau fibril FP: blocks human tau fibril formation measured by polarization | P10636 | K18 P301L tau heparin fibrillization, Alexa594 FP, 6 h | Potency, µM (series often up to 57.7 µM), for the others: at the top dose activity, negative = inhibition, usual class: inhibitors | hit rate 0.39% among 280,000 | AID 1468; also: nearly all actives have a fitted effect of over 55% in size
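Recombinant K18 P301L […], labeled with Alexa 594 at 0.24 uM over 15 uM unlabeled; heparin inducer 20 uM final; 37 C, 6 hr; FP endpoint.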
NPSR antagonist: neuropeptide S receptor (human) antagonism, cAMP. CHO-NPSR cells, cAMP TR-FRET, antagonist mode. AID 1461. hit rate 1% among 220,000. Q6W5P4. Potency, µM (highest dose often 38.3 µM), inactives show top-dose activity change, negative = inhibition, actives largely listed as inhibitors; also: nearly all actives have a fitted effect of over 50% in size
Target sequence (Q6W5P4 whole entry, looked up): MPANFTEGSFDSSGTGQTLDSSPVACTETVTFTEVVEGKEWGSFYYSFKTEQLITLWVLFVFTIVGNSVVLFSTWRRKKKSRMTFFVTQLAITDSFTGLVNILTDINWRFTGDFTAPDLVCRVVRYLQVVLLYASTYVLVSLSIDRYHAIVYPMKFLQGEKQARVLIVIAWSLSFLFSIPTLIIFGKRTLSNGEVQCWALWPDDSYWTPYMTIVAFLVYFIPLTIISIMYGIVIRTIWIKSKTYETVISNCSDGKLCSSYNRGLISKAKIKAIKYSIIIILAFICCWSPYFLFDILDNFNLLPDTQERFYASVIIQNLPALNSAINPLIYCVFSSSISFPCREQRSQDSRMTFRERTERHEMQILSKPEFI
HPGD inh: blocks human HPGD enzyme activity. P15428. purified HPGD, NADH fluorescence kinetic, PGE2 substrate. hit rate 4.3% among 150,000. AID 894. Potency, µM, without a hit: at the highest dose activity change, negative = inhibition, most hits filed as inhibitors; active = well fitted inhibition curve with a large enough effect, not every such curve was filed as active; inconclusive = small, poorly fitted or top-dose-only effect, or another doubt; inactive = no such curve, though single readings can be large or run the other way
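20 nM HPGD preincubated 15 min at room temperature with compound in 50 mM Tris-HCl pH 8, 0.01% Tween 20. Started with 1 mM NAD+ and 30 uM prostaglandin E2; NADH fluorescence (360/450 nm) read 5 times over 30-s intervals, last minus first.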
The depositor's hits bear a star; ? = inconclusive; nt = no result given; ! = not confirmed by another sample; [ ] = remark or other dose. Most compounds without a hit are left out; they make up all but 9.5% or so of the library. Unless noted, calls follow the shape of the dose curve; as a rule, active = well fitted curve in the direction sought with a large enough effect; inconclusive = small, poorly fitted or top-dose-only effect, or another doubt; inactive = no such curve, though single readings can be large; an effect the other way counts as inactive or inconclusive. Unless noted, % is scaled to controls: 0 for no effect and ±100 for the full control effect; potency is read from the fitted curve at half-maximal effect.

SMILES | Tau fluor counter | Tau fibril ThT | ALDH1A1 block | Tau fibril FP | NPSR antagonist | HPGD inh
O=C(O)[C@@H]1[C@H](C(=O)O)[C@]2(Cl)C(Cl)=C(Cl)[C@@]1(Cl)C2(Cl)Cl | nt | nt | 3.2µM* | nt | nt | -21%
Oc1ccccc1O | ? | ? | 14µM* | ? | 3%[46.1 µM] | 18µM*
O=C1NC(=O)C(=Cc2ccc(N3CCN(C(=O)c4ccccc4)CC3)c([N+](=O)[O-])c2)C(=O)N1 | -15% | 11µM* | 11µM* | -13% | 8% | nt
COc1cc(OC)c(OC)cc1/C=C1/C(=O)NC(=O)N(Cc2ccccc2)C1=O | -14% | ? | 5% | -6% | 24% | nt
CN[C@@H]1C[C@H](c2ccc(Cl)c(Cl)c2)c2ccccc21 | -19% | -23% | 0% | 1% | nt | -9%
Cc1cc(NC(=O)CCl)on1 | -3% | -9% | 3.5µM* | 11% | 8% | nt
O=C1C=Cc2ccccc2C1=O | ? | 2.5µM* | 14µM* | 4.5µM* | -9% | 7.9µM*
CC1=C(O)C(=O)C=C2C1=CC=C1[C@]2(C)CC[C@@]2(C)C3C[C@](C)(C(=O)O)CC[C@@]3(C)CC[C@@]12C (some centres undefined) | ? | ? | -6% | ? | nt | 2µM*
Nc1ncnc2c1ncn2[C@@H]1O[C@H](COP(=O)(O)OP(=O)(O)OP(=O)(O)O)[C@H]2OC3(O[C@H]21)C([N+](=O)[O-])=CC(=[N+]([O-])[O-])C=C3[N+](=O)[O-] (some centres undefined) | 8% | ? | ? | 3% | nt | ?
Oc1c(Br)cc(Br)cc1Oc1ccc(Br)cc1Br | ? | 32µM* | -1% | ? | -37% | 7.1µM*
O=C1CC2(CCCC2)CC(=O)N1CCCCN1CCN(c2ncccn2)CC1 | -8% | -6% | 3.5µM* | -7% | -14%[46.1 µM] | 5%
Cc1ccc(N2C(=O)NC(=O)/C(=C\c3ccc(N4CCOCC4)cc3)C2=O)cc1 | -13% | ? | 11µM* | -11% | -7% | 35µM*
CN(C)[C@@H]1C(=O)C(C(N)=O)=C(O)[C@@]2(O)C(=O)C3=C(O)c4c(O)cccc4[C@@](C)(O)[C@H]3[C@H](O)[C@@H]12 | ? | 6.3µM* | 28µM*! | 11µM* | -16% | 7.1µM*
ClC1=C(Cl)C2(Cl)C3C4CC(C5OC45)C3C1(Cl)C2(Cl)Cl (centres undefined) | -5% | 5% | 4% | 6% | nt | -2%
O=C/C=C/c1ccccc1 | -4% | -6% | 13µM*! | 0% | nt | -9%
CCOC(=O)c1ccc(N2C(=O)CC(N3CC=C(c4ccc(F)cc4)CC3)C2=O)cc1 (centres undefined) | -4% | ? | 3.5µM* | 1% | -13%[46.1 µM] | 28µM*
O=C1CCCC2C3CC(CN12)C1CCCCN1C3 (centres undefined) | -3% | 3% | 6% | -8% | nt | -6%
COC(=O)C1=Nc2ccccc2/C1=C\c1c(O)n(-c2ccc(Br)cc2)c(=O)[nH]c1=O | 1% | -3% | 4% | 10% | -26% | 18µM*
O=C(Nc1ccccc1)N1CC2(CCN(C(=O)Oc3ccccc3)CC2)C1 | nt | nt | ? | nt | nt | 1%
c1cncc([C@@H]2CCCCN2)c1 | -8% | -5% | 10% | -1% | nt | 3%
Cc1cccc(N2C(=O)NC(=O)/C(=C\c3cnc(-c4ccccc4)nc3)C2=O)c1 | 2% | 5% | 11µM* | 4% | -48% | 25µM*
O=C1CC(N2CC=C(c3ccc(F)cc3)CC2)C(=O)N1c1ccc(F)cc1 (centres undefined) | ? | 32µM* | ? | ? | -12%[46.1 µM] | -8%
O=C1NC(=O)N(c2ccc3c(c2)OCO3)C(=O)/C1=C\c1ccc(-c2ccccc2C(=O)O)o1 | -16% | ? | -14% | -2% | -8% | nt
N=C1c2ccccc2CN1NC(=O)c1ccc(F)cc1 | 10% | 0% | 3% | 0% | -8%[46.1 µM] | -17%
COC(=O)[C@@H]1C[C@H]2CC[C@H](O)C[C@H]2N1CC1CC1 | -3% | -7% | 9% | 4% | nt | -9%
CN(C)C1C(=O)C(C(N)=O)C(=O)C2(O)C(=O)C3C(=O)c4c(O)cccc4C(C)(O)C3C(O)C12 (centres undefined) | ? | 4.5µM* | -10% | 20µM* | nt | ?
COc1ccc(C2SCC(=O)Nc3c2c(C)nn3-c2ccccc2)cc1 (centres undefined) | -13% | -8% | -4% | -8% | -21%[46.1 µM] | 13µM*
O=c1[nH]c(=O)n(-c2ccccc2)c(O)c1/C=C1/C(c2ccccc2)=Nc2ccccc21 | -5% | ? | ? | -3% | -30% | 25µM*
